Structures are written as SMILES. Results filed as inconclusive are left out. Activity calls are given as the source filed them. Calls follow the shape of the dose curve; as a rule, active = well fitted cell-killing curve with a large enough effect; inconclusive = small, poorly fitted or top-dose-only effect, or effect the other way; inactive = no such curve, though single readings can be large or run the other way.
Potency is read from the fitted curve at half-maximal effect.

The experiment concerns Tov-21-G. Nature of the experiment: Confirmatory qHTS for gynecologic anti-cancer compounds from libraries of approved drugs and bioactive compounds. Also: nearly all actives have a fitted effect of over 55% in size. The following applies: gynecologic cancer cell panel viability, ATPlite luminescence, 48 h; series mostly up to 57.7 µM. The method in brief:
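Seeding 1,000 cells per well preceded overnight (16 h) attachment, after which 48 h drug treatment across 57.5 uM–0.977 nM (11 points) was applied. Remaining cellular ATP, detected by ATPlite luminescence, defined IC50.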
Turning to `CN(C)C1CCN(C(=O)c2ccc(NC(=O)Nc3nc(N4CCOCC4)nc(N4CCOCC4)n3)cc2)CC1`, the Potency was 0.172 µM (active). Under `COc1ccc(-c2ccc3c(N4CCOCC4C)nc(N4CCOCC4C)nc3n2)cc1CO` (stereo unspecified) stands “inactive”; under `COc1cc2c(cc1-c1c(C)noc1C)ncc1[nH]c(=O)n(C(C)c3ccccn3)c12` (stereo unspecified), 6.85 µM (active); under `C[C@]12CCC(=O)C=C1CC[C@@H]1[C@@H]2[C@@H](O)C[C@@]2(C)[C@H]1CC[C@]2(O)C(=O)CO`, “inactive”. Regarding `CC(Oc1cc(-n2cnc3ccc(CN4CCN(C)CC4)cc32)sc1C(N)=O)c1ccccc1C(F)(F)F` (stereo unspecified), the Potency is 27.3 µM (active). Next, `CCC(=O)N1CCN(c2ccc(-n3c(=O)ccc4cnc5ccc(-c6cnc7ccccc7c6)cc5c43)cc2C(F)(F)F)CC1`: 0.314 µM (active); `Cc1nc(NC(=O)N2CCCC2C(N)=O)sc1-c1ccnc(C(C)(C)C(F)(F)F)c1` (stereo unspecified): 10.9 µM (active). For the compound `COc1cc2c(Oc3ccc(-c4cnc(Nc5ccc(F)cc5)n(C)c4=O)cc3F)ccnc2cc1OCCCN1CCOCC1`, the Potency is 19.3 µM (active). Under `Cc1ccc(C(=O)Nc2ccc(CN3CCN(C)CC3)c(C(F)(F)F)c2)cc1C#Cc1cnc2cccnn12` stands 1.22 µM (active); under `CN1CCN(CCOc2cc(OC3CCOCC3)c3c(Nc4c(Cl)ccc5c4OCO5)ncnc3c2)CC1`, 0.243 µM (active). Under `Nc1ccc(-c2ccc3ncc4ccc(=O)n(-c5cccc(C(F)(F)F)c5)c4c3c2)cn1` stands 3.43 µM (active); under `CN(C)CCC(CSc1ccccc1)Nc1ccc(S(=O)(=O)NC(=O)c2ccc(N3CCN(Cc4ccccc4-c4ccc(Cl)cc4)CC3)cc2)cc1[N+](=O)[O-]` (stereo unspecified), 13.7 µM (active). For `COc1cc(N2CCC(N(C)C)CC2)ccc1Nc1ncc(Cl)c(Nc2ccccc2P(C)(C)=O)n1`, the Potency was 1.72 µM (active). Next, `Cc1cnc(Nc2cccc(CN3CCOCC3)c2)nc1Nc1cccc(S(=O)(=O)NC(C)(C)C)c1`: 3.06 µM (active).

Consider `CC(=O)OC12COC1CC(O)C1(C)C(=O)C(O)C3=C(C)C(OC(=O)C(O)C(NC(=O)OC(C)(C)C)c4ccccc4)CC(O)(C(OC(=O)c4ccccc4)C21)C3(C)C` (stereo unspecified), for which the Potency entry was “inactive”. Next, `NS(=O)(=O)c1ccc(Nc2nc(OCC3CCCCC3)c3[nH]cnc3n2)cc1`: “inactive”; `Cc1ccn(-c2ccc(-c3ncco3)cc2)c(=O)c1-c1ccc2nc(N)ncc2c1`: 6.11 µM (active).

In the case of `COc1cc2c(NC3CCN(C(C)C)CC3)nc(C3CCCCC3)nc2cc1OCCCN1CCCC1`, the Potency is 10.9 µM (active). Under `CN(Cc1cnc2nc(N)nc(N)c2n1)c1ccc(C(=O)N[C@@H](CCC(=O)O)C(=O)O)cc1` stands “inactive”. With `CC(C)Nc1cc(-c2c[nH]c(C(=O)N[C@H](CO)c3cccc(Cl)c3)c2)c(Cl)cn1`, the Potency was 24.3 µM (active). Next, `NC1(c2ccc(-c3nc4ccn5c(=O)[nH]nc5c4cc3-c3ccccc3)cc2)CCC1`: “inactive”. `Cc1c(NC(=O)OCC2COCCN2)cn2ncnc(Nc3ccc4c(cnn4Cc4cccc(F)c4)c3)c12` (stereo unspecified): the Potency was 3.06 µM (active). For `CCS(=O)(=O)c1cccc(-c2cc(C(=O)NC3CCN(C)CC3)c(C)c3[nH]c4ncc(C)cc4c23)c1`, the Potency is 1.5 µM (active). Next, `Cc1cnc(Nc2ccc(OCCN3CCCC3)cc2)nc1Nc1cccc(S(=O)(=O)NC(C)(C)C)c1`: 1.72 µM (active); `COc1cc(-c2nn(C3CCC(N4CCN(C(C)=O)CC4)CC3)c3ncnc(N)c23)ccc1NC(=O)c1cc2ccccc2n1C` (stereo unspecified): 1.09 µM (active). Under `CCN(CC)CCCC(C)Nc1c2ccc(Cl)cc2nc2ccc(OC)cc12` (stereo unspecified) stands 30.6 µM (active); under `CN(C[C@@H]1COCCO1)S(=O)(=O)Nc1ccc2ccc3ncc(-c4cnn(C)c4)cc3c(=O)c2c1`, 17.2 µM (active).

In the case of `O=C(NOC[C@H](O)CO)c1ccc(F)c(F)c1Nc1ccc(I)cc1F`, the Potency was 1.72 µM (active). Next, `CCN1CCN(Cc2ccc(Nc3ncc(F)c(-c4cc(F)c5nc(C)n(C(C)C)c5c4)n3)nc2)CC1`: 2.73 µM (active). Under `Nc1ccc(C(=O)Nc2cccc(-c3nc(N4CCOCC4)c4oc5ncccc5c4n3)c2)cn1` stands 6.11 µM (active); under `CC[C@@]1(O)C(=O)OCc2c1cc1n(c2=O)Cc2c-1nc1ccccc1c2/C=N/OC(C)(C)C`, 0.611 µM (active).

(Values after PubChem BioAssay AID1345085 (National Center for Advancing Translational Sciences (NCATS), 2018).)
